Test results from the supplement of paper PMC4840960.

What follows are compounds tested on E18 rat cortical neuron-glia co-culture (assay: myelination (MBP fiber length per Olig2+ nucleus), % of 1 µM DAPT response (DMSO = 0) (% of DAPT); higher = more myelination, active = 50 or more). Conditions: 5 µM; treatment time: 8 days (DIV5-DIV13).
In short: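 Primary E18 rat cortical co-cultures (papain-dissociated, 20,000 cells/well on poly-d-lysine/laminin 96-well plates) received library compounds at 1 or 5 µM in myelination medium from DIV5 to DIV13. Cells were fixed in 4 % paraformaldehyde and immunostained for MBP and Olig2 with DAPI, and four 10X fields per well in duplicate wells were analysed. Myelination was continuous straight MBP fiber length per Olig2+ nucleus, normalised to 0.1 % DMSO (0) and a 1 µM positive control (100).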
CCOC(=O)[C@H](CCc1ccccc1)N[C@@H](C)C(=O)N1Cc2ccccc2C[C@H]1C(=O)O [Quinapril] was tested, and the myelination was -6.78 (inactive).
In the case of C#C[C@]1(O)CC[C@H]2[C@@H]3CCc4cc(O)ccc4[C@H]3CC[C@@]21C [Ethinyl Estradiol], the myelination is reported as 159.
CCOC(=O)N1CCC(=C2c3ccc(Cl)cc3CCc3cccnc32)CC1 [Loratadine] was tested, and the myelination was -5.18 (inactive).
For Clc1ccccc1C(c1ccccc1)(c1ccccc1)n1ccnc1 [Clotrimazole], the myelination was -27.1 (inactive).
For CC(C)C[C@H](NC(=O)[C@@H](O)[C@H](N)Cc1ccccc1)C(=O)O [Ubenimex], the myelination was 1.09 (inactive).
In the case of COc1nc(C)nc(Cl)c1NC1=NCCN1 [Moxonidine], the myelination is reported as -21.6 (inactive).
With C[C@@H](O)[C@H]1C(=O)N2C(C(=O)O)=C(S[C@@H]3CN[C@H](C(=O)N(C)C)C3)[C@H](C)[C@H]12 [Meropenem] the myelination was -19.5 (inactive).
For CC(=O)OCC(=O)[C@@]1(O)CC[C@H]2[C@@H]3C[C@H](C)C4=CC(=O)C=C[C@]4(C)[C@H]3[C@@H](O)C[C@@]21C [Methylprednisolone acetate], the myelination was -15.1 (inactive).
C[C@H]1C[C@H]2[C@@H]3CCC4=CC(=O)C=C[C@]4(C)[C@@]3(Cl)[C@@H](O)C[C@]2(C)[C@@]1(O)C(=O)CO [Beclomethasone] was tested, and the myelination was -7.92 (inactive).
COc1cc(-c2ccc(=O)[nH]n2)ccc1OC(F)F [Zardaverine] was tested, and the myelination was -42.4 (inactive).
For CN1CCN(C2=Nc3ccccc3Oc3ccc(Cl)cc32)CC1 [Loxapine], the myelination was 4.82 (inactive).
COc1ccc(CC2c3cc(OC)c(OC)cc3CC[N+]2(C)CCC(=O)OCCCCCOC(=O)CC[N+]2(C)CCc3cc(OC)c(OC)cc3C2Cc2ccc(OC)c(OC)c2)cc1OC (stereo unspecified) [Atracurium] was tested, and the myelination was 63.1.
C/C(=C\C(=O)OCCCCCCCCC(=O)O)C[C@@H]1OC[C@H](C[C@@H]2O[C@H]2[C@@H](C)[C@H](C)O)[C@@H](O)[C@H]1O [Mupirocin] was tested, and the myelination was -11.7 (inactive).
With OCc1cc(C(O)CNCCCCCCOCCCCc2ccccc2)ccc1O (stereo unspecified) [Salmeterol] the myelination was -37.6 (inactive).
For CO[C@H]1/C=C/O[C@@]2(C)Oc3c(C)c(O)c4c(O)c(c(/C=N/N5CCN(C)CC5)c(O)c4c3C2=O)NC(=O)/C(C)=C\C=C\[C@H](C)[C@H](O)[C@@H](C)[C@@H](O)[C@@H](C)[C@H](OC(C)=O)[C@@H]1C [Rifampicin], the myelination was -2.96 (inactive).
For C[C@]12C=CC(=O)C=C1CC[C@@H]1[C@@H]2C(=O)C[C@@]2(C)[C@H]1CC[C@]2(O)C(=O)CO [Prednisone], the myelination was -10.1 (inactive).
